Laboratory results reported in PubChem BioAssay (NCI).
Compounds without any hit were thinned out: in the full panel of roughly 83,000, 20% have a hit.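 96-well plates, one dose, 48 hours. Percent growth reported; active if below 10.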 Calls of active or inactive are those of the source.

Legend:
Assay in all cases: NCI-60 one-dose screen, 48 h (100 = growth as untreated, 0 = no growth, -100 = all killed)
Conditions in all cases: 10 µM
NCI-H23 lung = system: NCI-H23 lung
NCI-H226 lung = system: NCI-H226 lung
NCI-H322M lung = system: NCI-H322M lung
HOP-62 NSCLC = system: HOP-62 NSCLC
NCI-H460 lung = system: NCI-H460 lung
NCI-H522 lung = system: NCI-H522 lung
A549/ATCC NSCLC = system: A549/ATCC NSCLC
786-0 renal = system: 786-0 renal
COLO 205 colon = system: COLO 205 colon
DU-145 prostate = system: DU-145 prostate
K-562 leukemia = system: K-562 leukemia
MALME-3M melanoma = system: MALME-3M melanoma
MDA-MB-231 breast = system: MDA-MB-231 breast
RXF 393 renal = system: RXF 393 renal
SF-268 CNS = system: SF-268 CNS
SF-295 CNS = system: SF-295 CNS
SF-539 CNS = system: SF-539 CNS
UACC-257 melanoma = system: UACC-257 melanoma
M14 melanoma = system: M14 melanoma
HCT-15 colon = system: HCT-15 colon

Measured: growth

O=C1/C(=C\c2ccccc2)CN(C(=O)c2ccccc2)C/C1=C\c1ccccc1
active: NCI-H522 lung -0.751% | 786-0 renal 2.68% | K-562 leukemia 2.41% | MALME-3M melanoma -37.5% | MDA-MB-231 breast 7.59% | RXF 393 renal -21.2% | UACC-257 melanoma 4.53% | M14 melanoma -49.5% | HCT-15 colon -18.6%
inactive: NCI-H23 lung 57.5% | NCI-H226 lung 37.3% | NCI-H322M lung 75.8% | HOP-62 NSCLC 37.1% | NCI-H460 lung 60.1% | A549/ATCC NSCLC 61.1% | COLO 205 colon 41.5% | DU-145 prostate 24.6% | SF-268 CNS 23.6% | SF-295 CNS 15.7% | SF-539 CNS 69.4%

Cc1ccc(S(=O)(=O)Oc2ccc3c4c(c(=O)oc3c2)CCCCC4)cc1
inactive: NCI-H23 lung 62.9% | NCI-H226 lung 55.9% | NCI-H322M lung 95.1% | HOP-62 NSCLC 81% | NCI-H460 lung 37.2% | NCI-H522 lung 57.9% | A549/ATCC NSCLC 40.9% | 786-0 renal 66.6% | COLO 205 colon 28.5% | DU-145 prostate 87.8% | K-562 leukemia 36.7% | MALME-3M melanoma 71.9% | MDA-MB-231 breast 74.5% | RXF 393 renal 68.6% | SF-268 CNS 77.2% | SF-295 CNS 48.7% | SF-539 CNS 39.8% | UACC-257 melanoma 32% | M14 melanoma 71% | HCT-15 colon 41.3%

CCOC1(OCC)OC(c2ccccc2)=C(C#N)C(/C=C\c2ccccc2)C1(OCC)OCC (stereo not given)
inactive: NCI-H23 lung 82.4% | NCI-H226 lung 81.2% | NCI-H322M lung 84.3% | HOP-62 NSCLC 91.5% | NCI-H460 lung 81.8% | NCI-H522 lung 82.3% | A549/ATCC NSCLC 82.5% | 786-0 renal 87.4% | COLO 205 colon 88.9% | DU-145 prostate 89.7% | K-562 leukemia 73.3% | MALME-3M melanoma 73.7% | MDA-MB-231 breast 85.1% | RXF 393 renal 60.1% | SF-268 CNS 79.8% | SF-295 CNS 94.1% | SF-539 CNS 100% | UACC-257 melanoma 81% | M14 melanoma 78% | HCT-15 colon 81.7%

O=c1[nH]c(-c2ccc(Cl)cc2)nc2sc3c(c12)CCCC3
inactive: NCI-H23 lung 86.1% | NCI-H226 lung 78.1% | NCI-H322M lung 114% | HOP-62 NSCLC 55.7% | NCI-H460 lung 52.2% | NCI-H522 lung 82.4% | A549/ATCC NSCLC 95.8% | 786-0 renal 95.7% | COLO 205 colon 109% | DU-145 prostate 63.9% | K-562 leukemia 69.5% | MALME-3M melanoma 108% | MDA-MB-231 breast 97.8% | RXF 393 renal 89.1% | SF-268 CNS 50.7% | SF-295 CNS 32.9% | SF-539 CNS 72.1% | UACC-257 melanoma 103% | M14 melanoma 68.2% | HCT-15 colon 81.1%

Fc1ccc2nc(-c3nc(-c4ccccc4)n4ccccc34)[nH]c2c1
active: NCI-H226 lung -11.9% | NCI-H322M lung -9.9% | HOP-62 NSCLC -76.2% | NCI-H460 lung -57% | NCI-H522 lung -41.2% | A549/ATCC NSCLC -22.6% | 786-0 renal 0.317% | DU-145 prostate -6.4% | K-562 leukemia 8.58% | MALME-3M melanoma -57.7% | MDA-MB-231 breast -3.47% | RXF 393 renal -25.7% | SF-268 CNS -38.6% | SF-295 CNS -28% | UACC-257 melanoma -17.4%
inactive: NCI-H23 lung 57% | COLO 205 colon 16.1% | SF-539 CNS 27.3% | M14 melanoma 27.7% | HCT-15 colon 20.4%

CN1CC[C@@H](c2c(O)cc(O)c3c(=O)cc(-c4ccccc4Cl)oc23)[C@@H](O)C1
inactive: NCI-H226 lung 11.8% | HOP-62 NSCLC 12.1% | A549/ATCC NSCLC 14.2% | 786-0 renal 13% | MDA-MB-231 breast 13.4% | RXF 393 renal 12.4% | UACC-257 melanoma 15.5%
active: NCI-H23 lung -13.3% | NCI-H322M lung 4.68% | NCI-H460 lung 5.19% | NCI-H522 lung -42.6% | COLO 205 colon -51% | DU-145 prostate 1.56% | K-562 leukemia -23.8% | MALME-3M melanoma -68.9% | SF-268 CNS 9.12% | SF-295 CNS 7.54% | SF-539 CNS -31.3% | M14 melanoma -58.9% | HCT-15 colon -26.7%

CCC(=O)N1C/C(=C/c2ccc(Br)cc2)C(=O)/C(=C/c2ccc(Br)cc2)C1
active: NCI-H23 lung -46.2% | NCI-H226 lung -62.8% | NCI-H322M lung -27.2% | HOP-62 NSCLC -67.4% | NCI-H460 lung -46.8% | NCI-H522 lung -79.6% | A549/ATCC NSCLC -27.2% | 786-0 renal -77.3% | COLO 205 colon -93.1% | DU-145 prostate -65.4% | K-562 leukemia 0.563% | MALME-3M melanoma -67.9% | MDA-MB-231 breast -46.7% | RXF 393 renal -92.7% | SF-268 CNS -38.5% | SF-295 CNS -34.7% | SF-539 CNS -81.2% | UACC-257 melanoma -46.1% | M14 melanoma -76.6% | HCT-15 colon -32.3%

CSc1nn(-c2ccccc2)c2ncnc(Oc3ccc(C)cc3)c12
inactive: NCI-H23 lung 91.8% | NCI-H226 lung 81.4% | NCI-H322M lung 82% | HOP-62 NSCLC 67.5% | NCI-H460 lung 91% | NCI-H522 lung 75.5% | A549/ATCC NSCLC 80% | 786-0 renal 65.4% | COLO 205 colon 113% | DU-145 prostate 105% | K-562 leukemia 88.9% | MALME-3M melanoma 91.6% | MDA-MB-231 breast 66.9% | RXF 393 renal 68.9% | SF-268 CNS 90.7% | SF-295 CNS 93.1% | SF-539 CNS 94.5% | UACC-257 melanoma 93% | M14 melanoma 90.5% | HCT-15 colon 93.5%

COc1ccc(N=C2C(=Nc3ccc(OC)cc3)N(c3ccc(N(C)C)cc3)C(=S)N2c2ccc(OC)cc2)cc1
inactive: NCI-H23 lung 90.9% | NCI-H226 lung 104% | NCI-H322M lung 90.3% | HOP-62 NSCLC 64.3% | NCI-H460 lung 85% | NCI-H522 lung 84.8% | A549/ATCC NSCLC 90.4% | 786-0 renal 12.3% | COLO 205 colon 109% | DU-145 prostate 85.7% | K-562 leukemia 61.9% | MALME-3M melanoma 72.9% | MDA-MB-231 breast 90.2% | RXF 393 renal 106% | SF-268 CNS 90.2% | SF-539 CNS 54.2% | UACC-257 melanoma 76.1% | M14 melanoma 65.3% | HCT-15 colon 74.4%
active: SF-295 CNS 2.47%

COc1cc(/C=C\c2cc(OC)c(OC)c(OC)c2)cc(NS(=O)(=O)c2ccc(Cl)cc2)c1OC
active: NCI-H522 lung -9.34% | COLO 205 colon -4.81% | RXF 393 renal -4.53% | SF-539 CNS -23.9%
inactive: NCI-H23 lung 41% | NCI-H226 lung 33.9% | NCI-H322M lung 48.7% | HOP-62 NSCLC 60.2% | NCI-H460 lung 13.8% | A549/ATCC NSCLC 25.3% | 786-0 renal 39.3% | DU-145 prostate 19.8% | K-562 leukemia 11.2% | MALME-3M melanoma 71.9% | MDA-MB-231 breast 24% | SF-268 CNS 39.7% | SF-295 CNS 10.9% | UACC-257 melanoma 45.2% | M14 melanoma 18.8% | HCT-15 colon 20%

Cc1ccc(NC(=O)Nc2nc3ccccc3s2)cc1NC(=O)Nc1nc2ccccc2s1
active: NCI-H522 lung -33.8%
inactive: NCI-H23 lung 89.5% | NCI-H226 lung 90% | NCI-H322M lung 97.6% | HOP-62 NSCLC 88.3% | NCI-H460 lung 88.5% | A549/ATCC NSCLC 42.5% | 786-0 renal 97.1% | COLO 205 colon 80.6% | DU-145 prostate 107% | K-562 leukemia 83.8% | MALME-3M melanoma 90.6% | MDA-MB-231 breast 82.4% | RXF 393 renal 94.7% | SF-268 CNS 91.5% | SF-295 CNS 101% | SF-539 CNS 74.6% | UACC-257 melanoma 10.5% | M14 melanoma 90.3% | HCT-15 colon 72.9%

COc1cc(/C=C/C(=O)c2ccc(Cl)cc2)ccc1OS(=O)(=O)c1ccc(C)cc1
inactive: NCI-H23 lung 99.3% | NCI-H226 lung 98.5% | NCI-H322M lung 96.7% | HOP-62 NSCLC 95.1% | NCI-H460 lung 103% | NCI-H522 lung 81.7% | A549/ATCC NSCLC 99.9% | 786-0 renal 102% | COLO 205 colon 110% | DU-145 prostate 105% | K-562 leukemia 14.9% | MALME-3M melanoma 101% | MDA-MB-231 breast 90.9% | RXF 393 renal 117% | SF-268 CNS 102% | SF-295 CNS 94.2% | SF-539 CNS 111% | UACC-257 melanoma 110% | M14 melanoma 105% | HCT-15 colon 66%

O=C(Nc1ccc(OS(=O)(=O)c2ccccc2)cc1)C12CC3CC(CC(C3)C1)C2
active: COLO 205 colon -0.16%
inactive: NCI-H23 lung 51.5% | NCI-H226 lung 60.4% | NCI-H322M lung 68.7% | HOP-62 NSCLC 74.4% | NCI-H460 lung 35.5% | NCI-H522 lung 50.9% | A549/ATCC NSCLC 41.6% | 786-0 renal 57.5% | DU-145 prostate 71.6% | K-562 leukemia 13% | MALME-3M melanoma 55.8% | MDA-MB-231 breast 19.9% | RXF 393 renal 26.8% | SF-268 CNS 78.6% | SF-295 CNS 45.6% | SF-539 CNS 19.7% | UACC-257 melanoma 37.8% | M14 melanoma 47.2% | HCT-15 colon 29.9%

c1ccc([C@H]2CN3CCSC3=N2)cc1
inactive: NCI-H23 lung 96.8% | NCI-H226 lung 97.4% | NCI-H322M lung 101% | HOP-62 NSCLC 109% | NCI-H460 lung 114% | NCI-H522 lung 90.8% | A549/ATCC NSCLC 102% | 786-0 renal 99.3% | COLO 205 colon 106% | DU-145 prostate 92.1% | K-562 leukemia 91.8% | MALME-3M melanoma 92.3% | MDA-MB-231 breast 101% | RXF 393 renal 101% | SF-268 CNS 111% | SF-295 CNS 91.3% | SF-539 CNS 87.8% | UACC-257 melanoma 104% | M14 melanoma 85.8% | HCT-15 colon 108%

COc1ccc(Cl)cc1-n1nnc(-c2nc3ccccc3[nH]2)c1N
inactive: NCI-H23 lung 92.8% | NCI-H226 lung 60% | NCI-H322M lung 75% | HOP-62 NSCLC 37.3% | NCI-H460 lung 27.7% | NCI-H522 lung 68.6% | A549/ATCC NSCLC 61.8% | 786-0 renal 58.1% | COLO 205 colon 98.1% | DU-145 prostate 93.4% | K-562 leukemia 94.5% | MALME-3M melanoma 63.8% | MDA-MB-231 breast 86.1% | RXF 393 renal 74.2% | SF-268 CNS 62.6% | SF-295 CNS 58.7% | SF-539 CNS 91.6% | UACC-257 melanoma 95.4% | M14 melanoma 89.3% | HCT-15 colon 94.1%
